Legend:
Details in all cases: concentration: 1 μM, replicates: in singlicate; n = 1
DAPK1 = system: DAPK1
DAPK2 = system: DAPK2
DAPK3 = system: DAPK3
DCAMKL1 = system: T1, DCAMKL1
T1 construct: gene DCLK1

DCAMKL2 = system: T2, DCAMKL2
T2 construct: gene DCLK2

DCAMKL3 = system: T3, DCAMKL3
T3 construct: gene DCLK3

DDR1 = system: DDR1
DDR2 = system: DDR2
DLK = system: T4, DLK
T4 construct: gene MAP3K12

DMPK2 = system: T5, DMPK2
T5 construct: gene CDC42BPG
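Note: KINOMEscan kinase panel screen.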

SMILES	%Inh (DAPK1) [%]	%Inh (DAPK2) [%]	%Inh (DAPK3) [%]	%Inh (DCAMKL1) [%]	%Inh (DCAMKL2) [%]	%Inh (DCAMKL3) [%]	%Inh (DDR1) [%]	%Inh (DDR2) [%]	%Inh (DLK) [%]	%Inh (DMPK2) [%]
COc1ccc(Nc2ncc(C#N)c(Nc3ccccc3C(N)=O)n2)cc1N1CCN(C)CC1.Cl [GSK1558669]	97.8	98.5	99.2	97.4	100	99.6	100	94.2	97.8	89
COC(=O)Nc1nc2cc(Oc3ccc(NC(=O)Nc4cc(F)ccc4F)cc3)ccc2[nH]1.Cl [GW701424]	0	0	8	11	0	17	100	99.2	0	1
CCn1cnc2c(N)ncnc21 [GW345098]	14	5	18	7	7	25	18	0	0	9
NCC(NC(=O)c1cc(-c2cn[nH]c2)c(-c2ccnc3[nH]ccc23)s1)c1ccccc1.O=C(O)C(F)(F)F.O=C(O)C(F)(F)F (stereo not drawn) [GSK1325775]	71	37	87	6	0	0	0	43	37	89
[2H]C([2H])(c1cccc(C(F)(F)F)c1C)n1ccn2c(=O)nc(N3CCOCC3)cc12 [GSK2336394]	26	0	6	8	18	21	0	0	10	0
CC(C)Oc1ccc2c(-c3ccnc(Nc4ccc(N5CCN(C)CC5)cc4)n3)cnn2n1 [GW696155]	97.9	90.3	99.6	93.5	91	99.2	45	74	89	13
CC(=O)Nc1ccc(COc2ccc(Nc3ccnc4cc(-c5ccccn5)ccc34)cc2)cc1.Cl [GW440148]	0	0	21	5	0	9	29	0	71	2
Cc1nnc(-c2ccc(C)c(-c3ccc(C(=O)Nc4ccc(NS(C)(=O)=O)cc4)cc3)c2)o1 [GW702865]	8	3	18	8	0	0	0	46	0	0
Nc1nccc(-c2c(-c3ccc(F)cc3)ncn2C2CCN(CC(F)(F)F)CC2)n1 [SB-236560]	20	0	0	0	0	18	90.8	76	17	12
CC(C)(C)n1cnc2c(N)ncnc21 [SKF-97359]	78	19	0	0	0	11	0	0	31	0
COc1ccc(COc2cc(-n3cnc4ccccc43)sc2C(N)=O)cc1 [GSK1024304]	3	10	8	0	8	0	0	0	25	7
Nc1nc(-c2ccc3c(N)n[nH]c3c2)cc(N2CCCC2)n1 [GSK2227430]	0	0	1	13	0	0	7	3	0	0
O=C(Nc1n[nH]c2cc(-c3cccc(F)c3)ccc12)C1CC1 [SB-735464]	1	11	0	11	0	0	4	8	0	0
COCCNC(=O)c1ccc(-c2cc(C(=O)NC3CC3)cc(F)c2C)cc1 [GW868318]	10	0	28	12	19	13	21	21	6	0
O=c1cc(N2CCOCC2)nc2n(Cc3cccc4ccccc34)ccn12 [GSK2333389]	0	0	0	0	0	2	14	0	0	0
CSc1ccc(-c2cc3ncnc(SCC(=O)O)c3s2)cc1	12	0	0	0	15	8	0	8	44	0
CN1c2ccc(CNc3ccc(F)cc3)cc2-c2c(cnn2C)S1(=O)=O	11	0	0	14	0	0	4	35	0	0

SMILES	%Inh (DAPK1) [%]	%Inh (DAPK2) [%]	%Inh (DAPK3) [%]	%Inh (DCAMKL1) [%]	%Inh (DCAMKL2) [%]	%Inh (DCAMKL3) [%]	%Inh (DDR1) [%]	%Inh (DDR2) [%]	%Inh (DLK) [%]	%Inh (DMPK2) [%]
COc1ccc(S(=O)(=O)NC2CCN(c3cc(C)nc(Nc4cccc(C#N)c4)n3)CC2)cc1.O=C(O)C(F)(F)F [GSK1653539]	0	0	23	0	0	34	0	9	0	0
O=c1cc(N2CCOCC2)nc2n(Cc3cccc(F)c3)ccn12 [GSK2297430]	0	0	0	0	0	2	0	1	23	4
COc1ccc(Nc2nccc(N3CCC(NC(=O)Nc4cc(C)ccc4C)C3)n2)cc1 (stereo not drawn) [GSK1379741]	0	0	10	0	0	4	23	0	0	0
Cn1cc(-c2ccc3c(c2)CCN3C(=O)Cc2ccccc2Cl)c2c(N)ncnc21 [GSK2608885]	0	0	5	13	1	35	100	93.4	6	100
Cc1nnc(-c2ccc3ncc(-c4ccc(S(C)=O)cc4)n3c2)o1 (stereo not drawn)	22	0	0	18	0	0	8	24	0	0
CCc1ccnc(/C=C/c2n[nH]c3cc(Sc4ccccc4C(=O)NC)ccc23)c1	17	0	0	0	0	8	0	13	30	0
O=C(NCCNc1ccnc(Nc2ccc(F)cc2)n1)c1cc2ccccc2s1 [GSK1379874]	0	0	0	0	0	0	0	1	33	0
CNc1ncnc2[nH]ncc12 [SKF-18355]	7	0	0	33	15	0	0	64	11	0
O=c1cc(N2CCOCC2)nc2n(Cc3cccc(C(F)(F)F)c3)ccn12 [GSK2297543]	0	9	10	21	10	0	0	2	0	0
Fc1ccc(-c2ncn(CCCN3CCOCC3)c2-c2ccccn2)cc1 [SB-211742]	17	0	10	12	0	12	0	27	20	0
Cl.Oc1cccc(Nc2ccnc3cc(-c4ccncc4)ccc23)c1 [GW494601]	5	3	15	4	0	8	68	82	54	0
Cc1nnc(-c2ccc3occ(-c4ccc(C(C)O)cc4)c3c2)o1 (stereo not drawn)	7	0	0	13	12	11	12	12	0	3
CN1c2ccc(NCc3ccc(F)cc3)cc2-c2c(cnn2C)S1(=O)=O	3	12	15	16	25	9	0	31	0	0
NS(=O)(=O)CCc1cccc(Nc2nccc(-c3c(-c4cccc(NC(=O)c5c(F)cccc5F)c4)nn4ccccc34)n2)c1 [GSK336735]	0	0	0	13	23	15	100	94.9	59	100
COc1cc2c(cc1OC[C@@H](O)CO)ncc1c3ccc(C#N)cc3[nH]c21	6	6	13	0	0	34	0	0	65	0
Cc1ccc(C(=O)NCC(N)=O)cc1-n1c(C)cc(OCc2ccc(F)cc2F)c(Br)c1=O	0	0	15	3	17	19	15	3	0	0
